In PubChem BioAssay AID588697 (Southern Research Specialized Biocontainment Screening …, 2011) one finds outcome data, which are given here for 28 compounds.

Each structure is given as a SMILES string. Results filed as inconclusive are left out. The source made the active and inactive calls.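 How the source made its calls: active means inhibition of at least 30% at any tested concentration; inactive means the rest, inconclusive results apart.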

For this assay, the system named is M18 aspartyl aminopeptidase (Plasmodium falciparum 3D7). Kind of assay: P. falciparum M18 aspartyl aminopeptidase inhibition – biochemical, QFRET fluorogenic substrate, counter-screen for PfM17LAP inhibitor project, dose response (AID 588697). As to conditions: recombinant PfM18AAP, H-Glu-NHMec fluorogenic substrate; series mostly up to 100 µM. Background: The purpose of a counterscreen is to sort out artefacts and off-target activity.
Take `CCn1c2ccccc2c2cc(NC(=O)CSc3nc(C)cc(=O)[nH]3)ccc21`: the outcome was inactive.

As for `CC1CCc2sc(C(=O)Nc3cccc4c3C(=O)NC4)cc2C1` (stereo not drawn), the result was inactive.

For `COc1cc(NC(=O)CSc2ccccc2)c(C(=O)O)cc1OC`, the result was inactive.

As for `O=C(Cc1cccc2ccccc12)NO`, the result was inactive.

As to `CC1=C(C)CC(C(=O)Nc2nc(-c3cc(C)ccc3C)c(C)s2)C(C(=O)O)C1` (stereo not drawn), the outcome was inactive.

As to `NC(N)=NCCC[C@H](N)C(=O)NO`, the outcome was inactive.

As for `O=C1OCCC1Sc1nnc(NC2CCCCC2)s1` (stereo not drawn), the outcome was inactive.

Regarding `O=C(CSc1nccc(=O)[nH]1)Nc1ccc(Oc2ccccc2)cc1`, the result was inactive.

With `O=C(Nc1ccc(Cl)cc1)Nc1ccccc1C(=O)O`, the result was inactive.

Take `N[C@@H](Cc1c[nH]c2ccccc12)C(=O)NO`: the result was inactive.

With `Cc1ccc(NC(=O)CSc2nc(O)cc(=O)n2Cc2ccccc2)cc1`, the outcome was inactive.

Consider `CCC(C)(C)C1CCc2c(sc(NC(=O)C3CC(C)=C(C)CC3C(=O)O)c2C(=O)OC)C1` (stereo not drawn), for which the result was inactive.

Consider `O=C(CSc1nccc(=O)[nH]1)Nc1ccc(N2CCOCC2)cc1`, for which the outcome was inactive.

Regarding `COc1cc(NC(=O)c2ccc(-c3ccccc3)cc2)c(C(=O)O)cc1OC`, the result was inactive.

With `COC(=O)c1ccccc1NC(=O)c1ccc2c(Cl)c3c(nc2c1)CCC3`, the result was inactive.

As to `O=C(CSc1ccccc1)Nc1cccc2c1C(=O)NC2=O`, the outcome was inactive.

As to `Cc1cc(SCC(=O)Nc2ccccc2C(=O)O)nc2ccccc12`, the outcome was inactive.

For `COC(=O)c1ccccc1NC(=O)c1cc2cc3ccc(C)cc3nc2s1`, the result was inactive.

On to `COC(=O)c1c(NC(=O)C2CCCCC2C(=O)O)sc2c1CCC(c1ccccc1)C2` (stereo not drawn), for which the result was inactive.

Regarding `CC(C)C[C@H](N)C(=O)NO`, the result was inactive.

`Cc1cc(=O)[nH]c(SCC(=O)Nc2ccccc2)n1`: the outcome was inactive.

With `O=C(CSc1nc(O)cc(=O)[nH]1)Nc1ccccc1`, the result was inactive.

Take `COC(=O)c1cc(OC)c(OC)cc1NC(=O)c1sc2nc(C)ccc2c1N`: the outcome was inactive.

Turning to `COc1ccc(-c2nnc(NC(=O)C3CC(C)=C(C)CC3C(=O)O)s2)cc1` (stereo not drawn), the result was inactive.

As to `O=C(O)c1ccccc1C(=O)Nc1nc2c(s1)CCCC2`, the outcome was inactive.

For the compound `COC(=O)c1c(NC(=O)c2ccccc2C(=O)O)sc2c1CCCC2`, the result was inactive.

Consider `COC(=O)c1c(NC(=O)C2CC=CCC2C(=O)O)sc(C)c1-c1ccc(C)cc1` (stereo not drawn), for which the outcome was inactive.

`CC1=C(C)CC(C(=O)Nc2ccc(Oc3ccc(Cl)cc3)cc2)C(C(=O)O)C1` (stereo not drawn): the outcome was inactive.
